# Assay results reported in PubChem BioAssay AID463173 (ICCB-Longwood Screening Facility, Harvard Medical School, 2010).
# Out of some 52,000 compounds screened, about 4,300 (8.3%) were called active. The entries come from a sample that favours actives as a whole. A number with no mark means an inactive call. Rule as the data show it: active = survival mostly below about 52% (no sharp cut-off); inactive = mostly above about 56%.
# System: DeltatarO mutant
# Assay: growth inhibition of S. aureus wild type versus tarO mutant, primary screen, teichoic acid synthesis inhibitors, RN4220, OD600 (AID 463173)
# Conditions: OD600, 18 h, hits give low values, screened at 18.75 µg/mL (by protocol)
row,SMILES,survival
1,COc1ccc(-c2cc(C(F)(F)F)n3nc(C(=O)NCC45CC6CC(CC(C6)C4)C5)cc3n2)cc1OC,137%
2,O=C(Nc1cc(-c2ccccc2)sc1C(=O)O)c1cccc(F)c1,38% (active)
3,CCc1ccc(S(=O)(=O)Nc2cc3c(cc2N2CCOCC2)n(C)c(=O)c(=O)n3C)cc1,6% (active)
4,Cc1ccc(C(=O)Nc2c(C)nc3ccccn3c2=O)cc1,74%
5,COc1ccc(CCNC(=O)CCn2c(=O)c3ccccc3n(Cc3ccccc3C)c2=O)cc1OC,86%
6,CCSc1nn(CC(=O)Nc2cccc(CC)c2)c(N)c1S(=O)(=O)c1ccccc1,101%
7,Cc1ccc(CCNC(=O)NCc2noc3ccccc23)cc1,102%
8,CNc1nc2ccccc2o1,89%
9,COc1ccccc1NC(=O)c1c(NCc2sccc2C)sc2c1CCCCC2,85%
10,O=C(CN1Cc2ccccc2C1=O)Nc1cc(F)ccc1F,81%
11,COc1cccc(N2CCN(C(=O)CN3CCSc4ccccc43)CC2)c1,83%
12,CCCCOC(=O)c1cccc(NC(=O)c2cc3ccccc3o2)c1,1% (active)
13,O=C(CSc1nnc(-c2ccco2)o1)NC(c1ccccc1)c1ccccc1,61% (active)
14,COc1ccc(-c2ccc(=O)n(CC(=O)NCCc3ccccc3)n2)cc1,70%
15,CCOC(=O)c1cc(S(=O)(=O)N2CCN(c3ccc(OC)cc3)CC2)[nH]n1,128%
16,CCn1c(=O)c2cc(C(=O)NCCc3cc(OC)ccc3OC)sc2c2ccccc21,34% (active)
17,Cc1ccc(C)c(S(=O)(=O)Nc2ccc3c(c2)CCCN3C(=O)c2cccs2)c1,47% (active)
18,CCOc1ccc(-n2cc(C(=O)Nc3ccccc3OCC)c3cc(OC)c(OC)cc3c2=O)cc1,61%
19,CCCCSC1=NC(C)(C)CC(C)O1 (stereo unspecified),79%
20,COc1ccc(Nc2cc(C(=O)NCc3ccccc3)c3ccccc3n2)cc1,97%
21,COc1ccc(-c2cc(C(=O)OCC(=O)c3ccc(C)cc3)c3cccc(Cl)c3n2)cc1,65%
22,COCCn1c(=NC(=O)c2ccc3c(c2)OCCO3)sc2cc(NC(C)=O)ccc21,94%
23,CCC(C(=O)NCCc1ccc(SC)cc1)n1nc(C)c2c(C)n(-c3ccc(C)cc3)nc2c1=O (stereo unspecified),80%
24,COc1cccc(NC(=O)CSc2ncc3c(n2)-c2ccc(Cl)cc2N(C)S3(=O)=O)c1,37% (active)

row,SMILES,survival
1,CCc1cccc(C)c1NS(=O)(=O)c1cc2[nH]c(=O)c(=O)[nH]c2cc1C,80%
2,Cc1cc(=O)[nH]c(SC(C)C(=O)Nc2ccccc2)n1 (stereo unspecified),90%
3,COc1ccc(CCN2C(=O)c3[nH]nc(-c4ccccc4O)c3C2c2cccc(OC)c2)cc1 (stereo unspecified),66%
4,COc1ccc(OCC2c3cc(OC)c(OC)cc3CCN2C(=O)c2ccc(F)cc2)cc1 (stereo unspecified),94%
5,CCC(=O)Nc1ccc2nc(C3CC3)n(Cc3ccc(Cl)cc3)c(=O)c2c1,111%
6,COc1cccc(NS(=O)(=O)c2ccc3[nH]cc(C(=O)NC(C)c4ccccc4)c(=O)c3c2)c1 (stereo unspecified),37% (active)
7,COc1ccc(-c2cc(C(F)(F)F)n3nc(-c4ccc(Cl)cc4)cc3n2)cc1OC,48%
8,COc1ccc(-c2cc(-c3ccc(F)cc3)nc3c2COc2ccc(F)cc2-3)cc1,65%
9,COc1ccccc1-c1nc2c(c(SCc3ccc(F)cc3Cl)n1)Cc1c(CO)cnc(C)c1O2,69%
10,CCOc1ccc(C2CC(=O)Nc3c2c(=O)nc(SCc2ccccc2C)n3C)cc1OC (stereo unspecified),42% (active)
11,COc1ccc(N(CC(=O)NCc2ccc(F)cc2)S(=O)(=O)c2c(C)noc2C)cc1,82%
12,O=C(c1ccc(F)cc1)n1nc(-c2cccnc2)nc1NCc1ccc(F)cc1,73%
13,Cc1cccc(N2CCN(C(=O)CN3C(=O)COc4ccc(S(=O)(=O)N5CCC(C)CC5)cc43)CC2C)c1 (stereo unspecified),67%
14,Cc1cc2ncn(CCC(=O)NC(C)(C)C)c2cc1C,95%
15,COCCNC(=O)C1CCN(C(=O)c2cc3sccc3n2Cc2ccc(Cl)cc2)CC1,110%
16,CCCN(CCC)CN1C(=O)S/C(=C/c2ccc(N(CC)CC)cc2)C1=O,68%
17,COc1cc(NC(=O)CN2C(=O)c3ccccc3Sc3ccc(C(=O)N4CCCC4)cc32)cc(OC)c1,72%
18,Cc1ccc(CCNC(=O)c2ccc3c(c2)nc2n3CCOC2)cc1,86%
19,CCOC(=O)c1cc2c(=O)n3ccccc3nc2n(Cc2ccco2)c1=NC(=O)c1cccc(C)c1,33% (active)
20,O=C(NCC(c1ccco1)S(=O)(=O)c1cccs1)c1ccc(F)c(F)c1 (stereo unspecified),75%
21,Cc1cccc(Nc2nc(-c3ccccc3)c3cc(C)ccc3n2)c1,3% (active)
22,CC1CCCCN1CCCNC(=O)c1ccc2c(c1)sc1nc(-c3ccc(F)cc3)cn12 (stereo unspecified),29% (active)
23,CCc1ccc(C(=O)c2cn(CC(=O)Nc3cccc(OC)c3)c3cc4c(cc3c2=O)OCO4)cc1,72%
24,COc1cc(OC)cc(C(=O)Nc2ccc3oc(-c4ccc(Cl)cc4)nc3c2)c1,50% (active)

row,SMILES,survival
1,O=C(CCn1c(=O)c2cccn2c2cccnc21)N1CCN(c2ccccc2)CC1,102%
2,CCOc1ccc(Nc2nc3c(S(=O)(=O)c4ccc(CC)cc4)nnn3c3ccc(Cl)cc23)cc1,104%
3,Cc1ccc(S(=O)(=O)c2nc(-c3cccs3)oc2SC(C)c2ccccc2)cc1 (stereo unspecified),55%
4,COc1ccc(-c2cc(C(F)(F)F)nc(SCC(=O)NCc3ccc(OC)c(OC)c3)n2)cc1,60%
5,O=C(Cc1ccc(F)cc1)N1CCC(c2nc3c(nnn3Cc3ccc(F)cc3)c(=O)[nH]2)CC1,66%
6,CCOc1ccccc1C(=O)N1CC(=O)Nc2ccc(Cl)cc2C1c1ccccc1 (stereo unspecified),73%
7,CCOC(=O)C1CC1c1ccccc1 (stereo unspecified),81%
8,CC(C)c1ccc(NC(=O)C(C)N(c2ccccc2)S(C)(=O)=O)cc1 (stereo unspecified),65%
9,CCc1c(C)c2ccc(O)c(CN3CCN(c4ccc(F)cc4)CC3)c2oc1=O,55%
10,O=C(C1CCC(Cn2c(=O)c3sccc3n(Cc3cccc(F)c3)c2=O)CC1)N1CCCCC1 (stereo unspecified),92%
11,Cc1nn(-c2ccccc2)c2c1N(CCCC(=O)NCc1ccc(Cl)cc1)C(=O)CS2,94%
12,Cc1ccc(-n2c(=O)c3c(c4cc(C)ccc4n3C)n(CC(=O)Nc3cc(C)cc(C)c3)c2=O)cc1,105%
13,Cc1ccc(Cl)cc1NC(=O)Cn1c(=O)n(CCC(=O)NCc2ccc3c(c2)OCO3)c(=O)c2sccc21,79% (active)
14,O=C(CSc1oc(-c2ccco2)nc1S(=O)(=O)c1ccc(Cl)cc1)c1ccccc1,125%
15,Cc1coc2cc3oc(=O)c(CCC(=O)NCc4ccc(Cl)cc4)c(C)c3cc12,69%
16,CCc1ccc(C2c3c(n[nH]c3C)C(=O)N2c2ccc(C)cc2)cc1 (stereo unspecified),8% (active)
17,CC(=O)Nc1ccc(Nc2nc3ccc(Cl)cc3n3cnnc23)cc1,99%
18,CCOc1ccc(CCNC(=O)c2cccc(-n3c(C)nc4cccnc43)c2)cc1,90%
19,COc1ccc(NC(=O)CCNS(=O)(=O)c2cccc3nonc23)c(OC)c1,50% (active)
20,Cc1ccc(N(CC(=O)N2CCN(c3cccc(Cl)c3)CC2)S(=O)(=O)c2c(C)noc2C)cc1,73%
21,COc1ccc(-c2cc(C(=O)Nc3c(Cl)cccc3Cl)no2)cc1OC,58%
22,COc1ccc(CCNC(=O)Cn2c(=O)c3sccc3n(CC(=O)Nc3cccc(C(F)(F)F)c3)c2=O)cc1OC,82%
23,CCN1CCN(CCCNC(=O)c2cnn(-c3ccc(OC)cc3)c2C2CCN(C(=O)OC(C)(C)C)CC2)CC1,95%
24,Cc1ccc(C(=O)Nc2ccc(-c3nc4ccccc4o3)cc2)cc1Cl,68%

row,SMILES,survival
1,O=C(CS(=O)(=O)c1cccc2nsnc12)Nc1ccccc1Cl,71%
2,O=C(CCC(=O)N1CCSc2ccccc21)NCc1ccccc1Cl,70%
3,Cc1c(C(=O)Nc2ccccc2)sc2nc(-c3cc4ccccc4oc3=O)[nH]c(=O)c12,66%
4,Cc1ccc2oc(C(=O)Nc3sc4c(c3C(=O)NCc3ccco3)CCC4)cc(=O)c2c1,82%
5,COc1ccccc1C(=O)Nc1cccc(OCc2cc(=O)n3c(C)csc3n2)c1,44% (active)
6,NC(=O)C1CCN(C(=O)Cn2c(-c3cccs3)cc3ccccc32)CC1,73%
7,CC(C)c1ccc(S(=O)(=O)Nc2cc3c(cc2NCc2ccccc2)n(C)c(=O)n3C)cc1,39% (active)
8,Cc1nn2c(=O)cc(CN(C)c3ccccc3)nc2s1,135%
9,COc1ccc(-c2cc3nc(C)c(CCC(=O)Nc4cccc(C(F)(F)F)c4)c(C)n3n2)c(OC)c1,92%
10,Cc1c(Cl)cccc1NC(=O)c1ccc2c(c1)CCCN2S(C)(=O)=O,70%
11,CC(=O)Nc1c(C)nn(-c2ccccc2)c1N1CCC(C(=O)NCc2cccc(F)c2)CC1,6% (active)
12,COc1ccc(C(=O)N(Cc2ccco2)Cc2ccco2)cc1,58%
13,CCCCCc1c(O)c2ccccc2[nH]c1=O,103%
14,CN(Cc1ccccc1)S(=O)(=O)c1nnc(NC(=O)c2ccccc2Cl)s1,29% (active)
15,Cc1nc(-c2ccccc2)sc1-c1ccc(SCC(=O)Nc2ccccc2)nn1,24%
16,O=C(O)CCc1ccc(-c2ccccc2)n1-c1cccc(Br)c1,65%
17,Cc1oc2ncn(CC(C)C)c(=O)c2c1C(=O)NCCCN1CCCCC1,101%
18,Cc1ccc2nc(NC(=O)CSc3cc(C)[nH]c(=O)n3)sc2c1,79%
19,CCn1c2c(c(=O)n3ncc(C(=O)Nc4ccc(OC(F)(F)F)cc4)c13)CN(Cc1ccc(OC)cc1)CC2,94%
20,FC(F)(F)c1cccc(N2CCN(c3ncnc4c3nc3n4CCCC3)CC2)c1,95%
21,COc1ccccc1N1CCN(c2ncc3c(n2)CCN(Cc2ccccc2F)C3)CC1,89%
22,CCN(CC)C(=O)c1sc2c(c1C)c(=O)n(-c1ccc(C)c(C)c1)c(=O)n2CC(=O)Nc1ccc(F)cc1,92%
23,CCC(C)(C)n1nnnc1C(C(C)C)N(Cc1cccnc1)Cc1ccco1 (stereo unspecified),78%
24,Cc1cccc(-c2nc(SCC(=O)Nc3cccc(C(F)(F)F)c3)n3[nH]c(=O)cc3n2)c1,0% (active)
